LASV entry inh: blocks Lassa virus binding to or entry into cells | Lassa virus pseudotype entry inhibition, cell reporter | Potency, µM (series often up to 37.9 µM), inactives show top-dose activity change, negative = inhibition, most hits filed as inhibitors | hit rate 1.2% among 300,000; calls by dose curve; tested in HEK293 cells; note: potency is the fitted concentration of half-maximal effect; % is set by controls: 0 for no effect and ±100 for the full control effect; nearly all actives have a fitted effect of over 50% in size
FMDV inh: blocks foot and mouth disease virus | FMDV antiviral cell-based qHTS | Potency, µM (top dose mostly 57.9 µM), for inactives: at the top dose activity change, negative = inhibition, usual class: inhibitors | hit rate 1.2% among 410,000 | AID 1159524; calls by dose curve; tested in HEK293T cells; note: read-out not given here; potency is the fitted concentration of half-maximal effect; % is set by controls: 0 for no effect and ±100 for the full control effect; nearly all actives have a fitted effect of over 45% in size
HCV inh: inhibitors of hepatitis C virus infection | Huh7.5.1 HCVcc-Cre infection, luciferase reporter, 44 h | Potency, µM (top dose mostly 41.8 µM), for inactives: top-dose activity change, negative = inhibition, most hits filed as inhibitors | hit rate 3.4% among 340,000 | AID 651820; active = well fitted inhibition curve with a large enough effect; inconclusive = small, poorly fitted or top-dose-only effect, or another doubt; inactive = no such curve, though single readings can be large or run the other way; note: potency is the fitted concentration of half-maximal effect; % is set by controls: 0 for no effect and ±100 for the full control effect
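Antiviral activity was scored by luciferase reporter output from cells infected with HCVcc-Cre (~0.5 moi) in presence of compound, 44 h infection period, cells seeded 1,000/well 4 h prior.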
Marburg entry inh: Marburg virus entry inhibition. Marburg virus pseudotyped entry inhibition, cell reporter. Potency, µM (highest dose often 37.8 µM), for the others: top-dose activity change, negative = inhibition, usual class: inhibitors. hit rate 1.8% among 300,000. AID 540276; calls by dose curve; tested in HEK293 cells; note: potency is the fitted concentration of half-maximal effect; % is set by controls: 0 for no effect and ±100 for the full control effect
HCMV inh: human cytomegalovirus inhibition; hit rate 4.5% among 410,000; HFF cells, HCMV-luciferase reporter, 72 h; active compounds read low; activity change, negative = inhibition, % at 57.5 µM; in the data active = activity change below about -60%; inconclusive = no clear call, values can overlap the other calls; inactive = above about -39%; note: % is set by controls: 0 for no effect and ±100 for the full control effect
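Human foreskin fibroblasts infected with luciferase-reporter HCMV at MOI 1 PFU/cell, compounds at two doses. Luciferase measured 72 h post infection; normalized to buffer-only basal and Salinomycin (10uM) controls.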
SARS PLpro yeast: SARS-CoV PLP inhibition in yeast; Potency, µM (doses to about 32.9 µM), inactives show top-dose activity, positive = growth rescue, usual class: activators; S. cerevisiae expressing SARS-CoV PLpro, growth rescue; hit rate 0.19% among 330,000; calls by dose curve; note: potency is the fitted concentration of half-maximal effect; 0% is about no effect; nearly all actives have a fitted effect of over 55% in size
Numbers without * were called inactive; ? = inconclusive; · = no result given; + = active, no number; ! = not confirmed by another sample; [ ] = dose if it differs, or a comment. A selection: hits, their analogues and other compounds. The true share with any hit is near 8%.

SMILES | LASV entry inh | FMDV inh | HCV inh | Marburg entry inh | HCMV inh | SARS PLpro yeast
COc1ccccc1C1CN(CC(=O)NCC2OCCc3ccccc32)Cc2ccccc2O1 (stereo not drawn) | · | -5.9% | · | · | · | ·
COCCN1CCc2nc(SCC(=O)Nc3ccc(C)c(Cl)c3)[nH]c(=O)c2C1 | 17.4%[46.1 µM] | -10.2% | · | -3.7%[46.1 µM] | -14.2 | ·
O=C(Nc1ccc(Oc2ccc3c(c2)C(=O)N(c2ccc(O)cc2)C3=O)cc1)c1cccs1 | -2.0% | -16.3% | -13.2% | ? | -77.5* | 2.6%
Cc1cc(NC(=O)c2cc(-c3ccc(Br)cc3)on2)nn1Cc1ccc(Cl)cc1 | 1.6%[46.1 µM] | ? | · | 4.9%[46.1 µM] | -7.6 | ·
CCOc1ccc2c(c1)C(C)=CC(C)(C)N2S(=O)(=O)c1ccc(C)cc1 | ? | -10.2% | -18.7% | 2.82µM* | -79.1* | -4.1%
O=C(Nc1cccc(F)c1)N1CC2(CCN(C(=O)c3cccc(F)c3)CC2)C1 | · | -10.6% | · | · | · | ·
COc1ccc(-n2c(=S)[nH]c3ccccc32)cc1 | -0.7% | 0.0% | 2.7% | 14.4% | 44.4 | 29.6%
COCCCn1c2nc3ccccc3nc2c2c(=O)n(C[C@H]3CCCO3)cnc21 | · | · | · | 14.7% | · | ·
CCN1CCN(c2cc(C)c3cc(NC(=O)/C=C/c4ccc(C)cc4)ccc3n2)CC1 | 21.6%[46.1 µM] | -6.7% | · | ? | -20.9 | ·
CCn1c(O)c(/C=N/NC(=O)c2ccccc2)c(=O)[nH]c1=S | · | 11.2% | 12.0% | · | -63.4* | 0.6%
CN(C)CCNC(=O)c1cccc2[nH]c(-c3ccncc3)nc12 | ? | 3.3% | ? | ? | -99.9* | ·
CC(C)Cn1c(=O)c(C(=O)N/N=C/c2cccc(F)c2)c(O)c2ccccc21 | 13.4% | -27.5% | 20µM* | ? | ? | -1.0%
Cc1ccc(C)c(S(=O)(=O)N2CCN(CC(=O)NC(=O)NCc3ccccc3)CC2)c1 | 25.9µM* | ? | -11.6% | ? | -0.5 | 1.8%
Cc1cc(C=O)c(C)n1-c1sc2c(c1C(=O)O)CCCC2 | 0.7% | -6.3% | 4.4% | 1.3% | -4.4 | -21.4%
O=C(Nc1cccnc1)Nc1cccc(F)c1 | · | 19.9% | 18.5% | · | -30.8 | -3.7%
O=C(Nc1nc(-c2ccccc2)cs1)Nc1ccc(F)cc1F | ? | -8.0% | ? | -26.9% | -74.8* | -13.0%
CC(C)CN1C(=O)c2ccc(NC(=O)c3cccs3)cc2C1=O | 32.9%[14.3 µM] | 10.9% | ? | ? | -26.6 | -0.3%
COCCNC(=O)c1ccc(CN2CCc3ccccc3C2)cc1 | 2.2% | -5.0% | -1.3% | -0.1% | -14.3 | 9.5%
Cc1cc(C)c(C#N)c(SCc2nc3ccccc3c(=O)[nH]2)n1 | 3.16µM* | 21.2% | -4.5% | 1.12µM* | -4.8 | -0.2%
CCOc1cccc(C2c3[nH]c4ccccc4c3CCN2C(=O)Cc2cccc(OCC)c2OCC)c1 (stereo not drawn) | -12.2%[46.1 µM] | -7.0% | · | ? | -2.7 | ·
O=C(O)c1ccc(NC2=C/C(=N/S(=O)(=O)c3ccccc3)c3ccccc3C2=O)cc1 | 7.08µM* | 11.2µM* | 6.31µM* | 3.98µM* | -101.0* | -21.5%
CC(NC(=O)/C=C/c1ccc(Br)cc1)c1ccccc1 (stereo not drawn) | 14.6µM* | -17.5% | -21.3% | ? | 15.5 | -3.2%
O=C(CCN1CCOCC1)Nc1c(-c2ccccc2)c2cc(Br)ccc2[nH]c1=O | 5.8% | 6.8% | 4.6% | -1.1% | 23.1 | 2.7%
COc1ccc(C(=O)N(C)c2ccccc2C(=O)NCCc2ccccc2)cc1 | 3.98µM* | 13.8% | ? | ? | -97.3* | 6.3%
COc1ccc(C)cc1NC(=O)CNc1ccccc1CN(C)C1CCCCC1 | -21.2%[46.1 µM] | ? | -3.2% | 4.47µM* | -18.1 | -0.3%
SMILES | LASV entry inh | FMDV inh | HCV inh | Marburg entry inh | HCMV inh | SARS PLpro yeast
CC(CCC(=O)OC[C@H]1O[C@H](C#Cc2ccccc2)C=C[C@H]1Oc1ccc(C)cc1)=NO[C@@H](C)CN1CCCCc2nc(C)c(C)cc21 | · | · | · | -16.3%[14.2 µM] | · | ·
COCCCN(C(=O)c1cc2c(s1)CCCCC2)c1c(N)n(Cc2ccccc2)c(=O)[nH]c1=O | 10µM* | -13.2% | ? | -17.1%[46.1 µM] | -39.1 | -2.7%
CCOc1ccccc1N(CC)C(=O)c1cc2c(=O)n(CC)c3ccccc3c2s1 | -29.3%[46.1 µM] | ? | · | ? | -70.2* | ·
CCOc1ccccc1NC(=O)C(OC(=O)c1ccc(N(C)C)cc1)c1ccccc1 (stereo not drawn) | ? | -16.1% | 11.2µM* | ? | -32.1 | 9.6%
CCOC(=O)C1CCN(c2ncnc3c2nc2n3CCCCC2)CC1 | -3.1%[46.1 µM] | 21.0% | · | · | 61.1 | ·
CCOC(=O)C(NC(=O)c1ccccc1F)(Nc1cc(C)on1)C(F)(F)F (stereo not drawn) | -0.2% | -9.6% | 10.7% | -0.4% | -94.1* | 26.6%
c1cncc(OC2CCN(Cc3ccc4c(c3)CN(Cc3ccc5c(c3)CCO5)CCO4)CC2)c1 | · | -24.6% | · | · | · | ·
CCc1nc2cc(C(=O)N(C)CC3COCCO3)cc(NC(=O)c3ccccc3OC)c2n1C (stereo not drawn) | · | -5.6% | · | · | · | ·
O=C(COc1ccccc1[N+](=O)[O-])N1CCC(c2nc3ccccc3o2)CC1 | -8.3%[46.1 µM] | -6.2% | · | 9.2%[46.1 µM] | -35.3 | ·
CCOC(=O)c1cnc(SCC(=O)Nc2ccc(N3CCOCC3)c(Cl)c2)nc1N | 0.5% | -6.5% | 0.6% | -9.1% | 32.7 | 8.0%
Cc1[nH]c2ccccc2c1/C=C/c1nc2ccccc2c(=O)n1CCO | 11.2µM* | -7.0% | ? | ? | 3.9 | -0.6%
Cc1cc(C)cc(NC(=O)Cn2c(=O)oc3cc(S(=O)(=O)N4CCC(C)CC4)ccc32)c1 | · | -21.9% | -22.4% | 1.0% | -68.5* | 0.4%
Cc1cccc(C(=O)NCc2nc(-c3ccccc3NC(=O)C3CCCO3)oc2C)c1 (stereo not drawn) | · | 4.6% | · | · | · | ·
CCOc1ccc(NC(=O)CN2C(=O)C3(SCC(=O)N3c3ccc(F)cc3)c3ccccc32)cc1 (stereo not drawn) | -7.1%[46.1 µM] | 0.0% | · | · | -25.3 | ·
COc1ccc(Cl)c2sc(NC(=O)c3ccc(S(=O)(=O)N4CCOCC4)cc3)nc12 | 8.3%[46.1 µM] | -24.6% | · | · | 4.7 | ·
COc1ccc(NC(=O)CN(C)C(=O)c2sc3ccccc3c2Cl)cc1 | ? | -0.2% | ? | 21.2% | -38.1 | -5.2%
C=CCc1cc(Cl)ccc1OCCOCCNC(C)(C)C | · | -20.6% | ? | · | -71.1* | -0.8%
Oc1ccccc1/C=N/Nc1nc2ccccc2o1 | ? | 4.8% | ? | ? | + | -0.6%
CCOC(=O)N1CCN(C(=O)CN(c2cc(Cl)ccc2OC)S(=O)(=O)c2ccccc2)CC1 | ? | 28.7% | -7.2% | 6.7% | -92.3* | -1.0%
CCCCCCn1c(O)c(/C=N/N2CCCCCC2)c(=O)[nH]c1=O | ? | -1.7% | -12.6% | -2.0%[46.1 µM] | -64.2* | -0.8%
COc1ccccc1Cc1nc2ccccc2nc1SCC(=O)N1CCN(c2ccccc2)CC1 | 3.4%[46.1 µM] | 0.0% | · | · | 7.7 | ·
CCN1CCN(Cc2ccc(NC(=O)c3ccc(C)c(NC(=O)c4nccnc4N)c3)cc2C(F)(F)F)CC1 | · | -3.2% | 10µM* | · | -73.3* | 1.1%
